Measurements reported in PubChem BioAssay (NCATS).
Inconclusive results are not listed. A call without a number means that no potency is given here. Active and inactive are the calls of the source. The call rests on the fitted dose curve; in most records, active means well fitted curve in the direction sought with a large enough effect; inconclusive means small, poorly fitted or top-dose-only effect, or another doubt; inactive means no such curve, though single readings can be large; an effect the other way counts as inactive or inconclusive.

Experiments:
[1] = S16 Schwann cell viability assay (CellTiter-Glo assay) (AID 624031); settings: S16 rat Schwann cells viability, 24 h; series mostly up to 57.5 µM;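 further: native untransfected S16 rat Schwann cells; cellular ATP luminescence as a viability measure; nearly all actives have a fitted effect of over 70% in size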
Procedure, shortened: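 Parental S16 cells, 24 h compound, 37 °C. ATP-luminescence viability; DMSO = 0% activity, empty wells as reference; curves classified by fit quality and efficacy.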

[2] = Confirmatory screen GU Rhodamine qHTS for Zika virus inhibitors qHTS (AID 1347157); settings: purified enzyme assay, Rhodamine110 substrate fluorescence, 15 min; series mostly up to 114 µM; further: nearly all actives have a fitted effect of over 70% in size
Procedure, shortened: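 Noncovalent NS2B hydrophilic domain/NS3 protease complex (25 nM final) in 10 mM Tris-HCl pH 8.0, 0.01% Tween 20, preincubated 15 min with compounds (up to 114 microM), then 1.5 microM Rhodamine110 substrate. Fluorescence change over 15 min fitted to 4-parameter Hill.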

FAB9 = assay: qHTS profiling for inhibitors of Plasmodium falciparum proliferation (AID 504749); further: nearly all actives have a fitted effect of over 60% in size; further: potency means the concentration at half of the fitted maximal effect; settings: P. falciparum in erythrocytes, SYBR Green DNA, 72 h; series mostly up to 28.7 µM
Procedure, shortened: (§1)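 SYBR Green fluorescence (ex 485 nm, em 535 nm) reports parasite DNA after 72 h compound exposure of infected red cells at 0.3% parasitemia, 2.5% hematocrit; signal normalized to 0.29 uM artemisinin and vehicle wells.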

[3] = molecular target: ATP-dependent 6-phosphofructokinase (Trypanosoma brucei brucei) (UniProt O15648); assay: qHTS Assay to Find Inhibitors of T. brucei phosphofructokinase: hit validation (AID 492961);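 further: luminescence reports ADP formed as PFK phosphorylates fructose-6-phosphate with ATP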; settings: T. brucei PFK, ADP-Glo luminescence; series mostly up to 51.4 µM
Procedure, shortened: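 Compounds titrated; %activity normalized to 0x and 1x enzyme controls, curve-fitted. Readout: ADP-Glo luminescence after 45 min room-temperature reaction of 1.25 nM PFK, 0.1 mM ATP, 0.5 mM F6P, pH 8.0.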

[4] = molecular target: Luciferin 4-monooxygenase (Photinus pyralis) (UniProt P08659); assay: Biochemical firefly luciferase enzyme assay for NPC (AID 624030);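 further: purified P. pyralis luciferase at 10 nM with luciferin and ATP substrate; nearly all actives have a fitted effect of over 70% in size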; settings: purified P. pyralis luciferase, luminescence, 5 min; series mostly up to 58.6 µM
Procedure, shortened: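 Purified P. pyralis luciferase at 10 nM in 50 mM Tris Acetate (final), luminescence read within 5 minutes of enzyme addition to compounds. Activity normalised to PTC124 versus DMSO; concentration-response curves classed by r2, magnitude and activity.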

3D7 = assay: qHTS profiling for inhibitors of Plasmodium falciparum proliferation (AID 504749); further: nearly all actives have a fitted effect of over 60% in size; further: potency means the concentration at half of the fitted maximal effect; settings: P. falciparum in erythrocytes, SYBR Green DNA, 72 h; series mostly up to 28.7 µM
Procedure, shortened: as §1

7G8 = assay: as above; settings: P. falciparum in erythrocytes, SYBR Green DNA, 72 h; series mostly up to 28.7 µM
Procedure, shortened: as §1

CP266 = assay: as above; settings: P. falciparum in erythrocytes, SYBR Green DNA, 72 h; series mostly up to 28.7 µM
Procedure, shortened: as §1

PC15 = assay: as above; settings: P. falciparum in erythrocytes, SYBR Green DNA, 72 h; series mostly up to 28.7 µM
Procedure, shortened: as §1

PC49 = assay: as above; settings: P. falciparum in erythrocytes, SYBR Green DNA, 72 h; series mostly up to 28.7 µM
Procedure, shortened: as §1

Luciferin 4-monooxygenase (Photinus pyralis), sequence (P08659 whole entry, looked up): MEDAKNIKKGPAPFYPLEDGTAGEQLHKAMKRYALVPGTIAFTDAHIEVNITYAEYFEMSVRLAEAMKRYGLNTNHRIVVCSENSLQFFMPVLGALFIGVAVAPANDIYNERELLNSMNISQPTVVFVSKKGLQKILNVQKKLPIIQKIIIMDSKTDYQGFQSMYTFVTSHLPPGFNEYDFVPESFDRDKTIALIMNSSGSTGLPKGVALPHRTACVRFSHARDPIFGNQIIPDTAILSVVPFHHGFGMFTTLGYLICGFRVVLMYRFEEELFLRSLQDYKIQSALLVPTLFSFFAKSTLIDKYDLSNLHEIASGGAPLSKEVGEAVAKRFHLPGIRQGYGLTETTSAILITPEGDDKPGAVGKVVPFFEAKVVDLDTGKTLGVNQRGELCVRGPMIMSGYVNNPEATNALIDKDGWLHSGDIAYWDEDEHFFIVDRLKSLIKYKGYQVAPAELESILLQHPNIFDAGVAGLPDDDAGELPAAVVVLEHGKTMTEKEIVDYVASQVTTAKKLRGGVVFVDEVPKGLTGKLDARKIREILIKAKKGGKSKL
ATP-dependent 6-phosphofructokinase (Trypanosoma brucei brucei), sequence (O15648 whole entry, looked up): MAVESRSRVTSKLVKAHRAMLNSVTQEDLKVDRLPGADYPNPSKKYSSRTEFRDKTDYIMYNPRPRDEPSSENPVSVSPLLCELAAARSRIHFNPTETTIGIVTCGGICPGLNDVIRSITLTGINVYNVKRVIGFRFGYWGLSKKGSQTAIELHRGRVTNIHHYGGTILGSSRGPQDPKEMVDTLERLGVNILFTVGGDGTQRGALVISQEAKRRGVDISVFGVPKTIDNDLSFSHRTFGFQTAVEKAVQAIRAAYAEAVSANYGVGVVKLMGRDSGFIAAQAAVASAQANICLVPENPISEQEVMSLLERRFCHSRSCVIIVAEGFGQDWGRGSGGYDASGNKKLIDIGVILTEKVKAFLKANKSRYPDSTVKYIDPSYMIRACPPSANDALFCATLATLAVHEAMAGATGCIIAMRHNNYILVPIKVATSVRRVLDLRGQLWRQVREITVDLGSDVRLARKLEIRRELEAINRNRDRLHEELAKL

SMILES | Potency [1] | Potency [2] | Potency (FAB9) | Potency [3] | Potency [4] | Potency (3D7) | Potency (7G8) | Potency (CP266) | Potency (PC15) | Potency (PC49)
O=C(O)c1ccccc1-c1c2cc(Br)c(=O)cc-2oc2[c]([Hg])c(O)c(Br)cc12 | inactive | inactive | inactive |  |  |  |  |  |  | 
CC(C)[C@@]1(NC(=O)[C@H]2CC3c4cccc5[nH]cc(c45)C[C@H]3N(C)C2)O[C@@]2(O)C3CCCN3C(=O)[C@@H](Cc3ccccc3)N2C1=O (stereo not given in full) |  |  |  | inactive | inactive | 2240 nM (active) | 199 nM (active) | 6010 nM (active) | 1780 nM (active) | 3160 nM (active)
